Reference: PubChem BioAssay (NCI)
Where “and” joins values, the source holds several entries; their conditions need not be identical. Identical values can stand only once. The panel holds about 83,000 compounds, 20% with a hit somewhere; the sample as a whole holds those more often.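 Single-concentration screen, 48 h exposure, 96-well plates. Endpoint: percent growth. Below 10 = active.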 A number with no mark means an inactive call. Calls of active or inactive are those of the source.

system: MDA-MB-468 breast; test: NCI-60 one-dose screen, 48 h (100 = growth as untreated, 0 = no growth, -100 = all killed); details: 10 µM unless noted

| Compound | growth |
| --- | --- |
| COc1ccc(/C=N\Nc2nc(SCC(C)C)nc(-c3ccc(OC)cc3)c2C#N)cc1 | 71.8% |
| O=[N+]([O-])c1ccc(Oc2cccc(C(F)(F)F)c2)c([N+](=O)[O-])c1 | -8.95% (active) |
| CCCCCCCC/C=C\CCCCCCCCOc1ccccc1CC(=O)NCC[N+]1(C)CCOCC1 | 65.3% |
| Cc1nn(-c2ccccc2)c(Oc2ccc(Cl)cc2)c1/C=N\N=c1/sc2ccccc2n1C | 81.8% |
| COc1ccc(-c2cc(-c3cc(OC)ccc3OC)[nH]c(=O)c2C#N)cc1 | 37.9% |
| Cn1cc(-c2csc(-c3ccccc3)n2)c2cccnc21 | -34% [100 µM] (active) |
| O[C@@H]1CO[C@H]2[C@@H]1OC[C@@H]2O | 96.3% |
| COc1ccc(C2CC(c3cccc(Nc4ccnc5cc(Cl)ccc45)c3)=NN2C=O)cc1 (stereo unspecified) | 7.85% (active) |
| O=c1c2ccccc2nc(COc2ccccc2)n1NS(=O)(=O)c1ccc(Cl)cc1 | 40.4% |
| COc1ccc2nc3cc(Cl)ccc3c(Nc3ccc(O)cc3)c2c1 | 46% |
| COc1cc(-n2nc(C(=O)Nc3ccc(C(=O)O)cc3)nc2-c2ccccc2)cc(OC)c1OC | 0.458% (active) |
| O=C(CC(SCc1ccccc1)c1ccccc1)c1ccccc1 (stereo unspecified) | 84.9% |
| CC1=C(C(=O)Nc2ccc(F)cc2)C(c2ccc(Cl)cc2)C2=C(CC(C)(C)CC2=O)N1 (stereo unspecified) | 89.4% |
| O=C1c2nsnc2C(=O)c2c(F)c(F)c(F)c(F)c21 | -50.4% (active) |
| CNC(=O)c1cc(-n2ccc3cc(NC(=O)Nc4ccc(N5CCN(C)CC5)c(C(F)(F)F)c4)ccc32)ccn1 | 59.7% |
| CCOc1cccc(Nc2nc(N)nc3[nH]c4ccc(O)cc4c23)c1 | 8.38% (active) |
| COc1ccc(CCN(CC(=O)N(CC(N)=O)C2CCC[C@@H]2OCc2ccccc2)C(=O)CN(C(=O)CN(CCc2ccc(Cl)cc2)C(=O)CN(C(=O)CN(C)Cc2ccccc2F)[C@H](C)C2CCCCC2)[C@H](C)C2CCCCC2)cc1OC (stereo partly specified) | 14.7% |
| Fc1cccc(-c2nc(-c3c[nH]c4ncccc34)cs2)c1 | 29.4% [100 µM] |

| Compound | growth |
| --- | --- |
| Cc1sc(N=Nc2ccc(N(C)C)cc2)[n+]([O-])c1C | 75.2% |
| CCOC(=O)c1c(Cl)c2c(n1Cc1cccc(OC)c1)-c1oncc1CC2 | 11.1% |
| C[C@@H]1C(=O)N(C[C@H](Cc2ccccc2)NC(=O)OCc2ccccc2)[C@]1(Cc1ccccc1)C(=O)OCc1ccccc1 | 24.6% |
| O=C1/C(=C/c2ccc(-c3ccccc3C(F)(F)F)o2)SC(=S)N1CCc1ccc(O)cc1 | 28.8% |
| Fc1cccc(-c2[nH]nc3nc(Nc4cccnc4)sc23)c1 | 11.9% |
| O=C1c2c(O)cc(O)cc2-c2c(-c3ccc(O)cc3)oc3cc(O)cc1c23 | 46.4% |
| CCCCCCCN(CCCCCCC)C(=N)c1ccc(OC)c2ccccc12 | -85% (active) |
| CC(=O)c1ccc(Nc2nc(C(C)=O)c(C)s2)cc1 | 94.5% |
| Nc1ncc([N+](=O)[O-])cn1 | 96.2% |
| COc1ccc(OC)c(-c2ccc(-c3ccccc3N)c3[nH]c4ccccc4c23)c1 | 72.1% |
| CCCCCCn1c(-c2ccc(C(=O)O/N=C(\N)c3ccc4ccccc4c3)cc2)nc(-c2ccccc2)c1-c1ccccc1 | 78.8% |
| N#C/C(=C/c1ccc(O)c([N+](=O)[O-])c1)c1nc(-c2ccc([N+](=O)[O-])cc2)cs1 | 14.3% |
| CC(=O)Nc1c(Cl)cc2c(c1Cl)Cc1ccccc1-2 | 70.6% |
| C=C1c2c(C)nn(-c3ccc(C#CCOC4OC(CO)C(O)C(O)C4O)cc3)c2N(C)C23C[C@H]1C1(C)c4c(C)nn(-c5ccc(C#CCOC6OC(CO)C(O)C(O)C6O)cc5)c4N(C)C(C)(C[C@H]12)C3 (stereo partly specified) | -16.4% (active) |
| Cc1c(C(=O)O[C@H]2[C@@H]3[C@H](C)CC[C@H]3[C@]3(C)O[C@@]2(C2CCCCC2)C[C@H]3OC(=O)CO)ccc2ccccc12 | 22.5% |
| NC(N)=Nc1ccc(Nc2cccc(Nc3ccc(Cl)c(C(F)(F)F)c3)c2)cn1 | -7.19% (active) |
| Cc1cc(O)c(C(C)C)cc1N | 8.67% (active) and -40.1% (active) |
| COc1cc2c(c(OC)c1OC)C(=O)CC(c1cccc(NC(=O)c3ccccc3Br)c1)O2 (stereo unspecified) | 85.1% |
